Each structure is given as a SMILES string. This is part of a sample that, as a whole, favours compounds with a hit. Of some 83,000 tested, about 20% had one in any assay.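 96-well plates, one dose, 48 hours. Percent growth reported; active if below 10.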 Activity calls are given as the source filed them.

This assay concerns CAKI-1 renal. In words: NCI-60 one-dose screen, 48 h (100 = growth as untreated, 0 = no growth, -100 = all killed). As to conditions: 10 µM. As to the method:
Growth inhibition of the CAKI-1 human tumor cell line is measured as a screen for anti-cancer activity. Cells are grown in 96 well plates and exposed to the test compound for 48 hours. Compounds are tested at a single concentration, which is 10^-5 M for most compounds. The reported endpoint is percent growth (GI% or GIPRCNT), where numbers from 0 - 100% represent growth inhibition, and numbers from -100% - 0 represent cell death. For example, a value of 40 represents 60% growth inhibition. A value of 0 means no net growth occurred over the course of the experiment. A value of -40 indicates 40% of cells at the beginning of the experiment died by the end of the experiment. A value of -100 means all cells are dead at the end of the experiment.
NCI-60 Human Tumor Cell Lines Screen was performed using the standard one-dose NCI protocol, which is described in more detail at https://dtp.cancer.gov/discovery_development/nci-60/default.htm.
Compounds with GIPRCNT values below 10 were considered active. Activity score was based on GIPRCNT using the following formula: […]
Score is 0 for GIPRCNT values of 100 or above, 50 for GIPRCNT values of 0, and 100 for GIPRCNT values of -100.
For `O=C(N/N=C/c1ccccc1O)Nc1nn[nH]n1`, the growth is 94.8% (inactive).
With `CC(C)C1CCCCC1O` (stereo not given), the growth was 101% (inactive).
For `CC12CC3CC1C(C(=O)O2)C3C(=O)O` (stereo not given) the value was 102% (inactive).
The result for `Oc1ccccc1-c1nnco1` reads 100% (inactive).
For `COC(=O)C(O)c1ccccc1` (stereo not given), the growth was 114% (inactive).
The result for `CC(C)=CC(=O)OC(=O)C=C(C)C` reads 108% (inactive); that for `O=S(=O)(O)c1ccc(O)c2ccccc12`, 68.5% (inactive); that for `Cc1ccc(Cl)cc1N1C(=O)CC(Sc2ccccc2N)C1=O` (stereo not given), 97.2% (inactive).
The result for `Cc1ccc(C(=O)c2ccccc2)c(C)c1` reads 121% (inactive); that for `COc1ccc(OC)c(/C=C2\CCc3ccccc3C2=O)c1`, 39.1% (inactive).
The result for `CC(C)(O)C#CC#CC(C)(C)O` reads 97.5% (inactive).
In the case of `Cc1cc2ccccc2c(O)c1C#N`, the growth was 115% (inactive).
For `O=C(N/N=C\c1cc(Br)cc(Br)c1O)N/N=C/c1cc(Br)cc(Br)c1O` the value was 41.4% (inactive).
In the case of `CC(=O)Cc1cc(-c2cc(CC(C)=O)[nH]n2)n[nH]1`, the growth was 87.7% (inactive).
The result for `COc1ccc2c(c1)CCc1c-2n[nH]c1-c1[nH]nc2c1CCc1cc(OC)ccc1-2` reads 53.2% (inactive); that for `CC(C)(C)c1cc(O)c(C(C)(C)C)cc1O`, 84.4% (inactive).
The result for `COc1ccc(C2OC(N)=C(O)C2=O)cc1OC` (stereo not given) reads 92.7% (inactive).
For `c1ccc2c(c1)Sc1ccccc1S2` the value was 103% (inactive).
Regarding `Nc1ccc(CC(=O)O)c(N)c1`, the growth was 89% (inactive).
In the case of `CC(=O)N(C)c1ccc([N+](=O)[O-])cc1`, the growth is 107% (inactive).
The result for `COc1ccc2c(NCCCCCCCCNc3c4ccccc4nc4cc(OC)ccc34)c3ccccc3nc2c1` reads -100% (active); that for `O=C(CCl)Nc1ccc2c(c1)C(=O)c1ccc(NC(=O)CCl)cc1C2=O`, -88.7% (active); that for `O=C(CCNNC(=O)c1ccncc1)NCc1ccccc1`, 109% (inactive).
For `CCCCC(CC)COC(C)=O` (stereo not given) the value was 96.9% (inactive).
The result for `CCC/C=C(/C(C)=O)C(=O)OCC` reads 128% (inactive).
Regarding `Cc1nc2ccccc2c2nnc(SCC(=O)N(Cc3ccccc3)c3ccccc3)n12`, the growth was 71.3% (inactive).
As for `CC1(C)S(=O)(=O)OCCOS1(=O)=O`, the growth was 93.9% (inactive).
The result for `CCNc1nc2c(cnn2C)c(=O)[nH]1` reads 93.9% (inactive); that for `CC(=Nc1ccccc1)C1=C(O)C(Cc2cccc(F)c2)NC1=O` (stereo not given), 37.2% (inactive); that for `CC1=C(/C=C/C(C)=C/C=C/C(C)=C/CO)C(C)(C)CCC1`, 88.6% (inactive).
For `NC(CSC(c1ccccc1)(c1ccccc1)c1ccccc1)C(=O)O` (stereo not given) the value was 31% (inactive); for `CC(O)COc1ccc(-c2ccccc2)cc1` (stereo not given), 91.9% (inactive); for `CCCCCCCCCCCCCC(=O)Oc1ccc[nH]c1=O`, 84.5% (inactive).
For `CCOc1ccc(Br)cc1/C=N\N=C\c1cc(Br)ccc1OCC` the value was 90.8% (inactive).
With `CCc1nn(Cc2ccccc2)c2nc(C)c(CCc3ccccc3)c(Cl)c12`, the growth was 67.8% (inactive).
The result for `CC(=O)OCC1OC(OC2=C(CC=C(C)C)C(=O)c3ccccc3C2=O)C(OC(C)=O)C(OC(C)=O)C1OC(C)=O` (stereo not given) reads 68.5% (inactive); that for `Cc1cc2nc(CC(=O)c3cccc([N+](=O)[O-])c3)c(=O)[nH]c2cc1C`, 76.5% (inactive).
The result for `Cc1ccc(O)c(C(=O)c2ccccc2)c1` reads 104% (inactive).
The result for `c1ccc(/C(=N\N=C(/c2ccccc2)c2cccs2)c2cccs2)cc1` reads 89.9% (inactive); that for `c1ccc2c(N3CCCCC3)ncnc2c1`, 91% (inactive).

(Values after PubChem BioAssay (NCI).)
